# Values joined by “and” are separate entries in the source; they are usually repeats but may differ in a detail not shown here. Equal values may be shown once. Results filed as inconclusive are left out. Some structures have more than one record in an assay (separate samples or runs), and their calls can disagree. Active and inactive are the calls of the source. Calls come from the whole dose curve; as a rule, active = well fitted inhibition curve with a large enough effect; inconclusive = small, poorly fitted or top-dose-only effect; inactive = flat fitted curve, though single readings scatter.
# Tested on: KB-3-1
# Assay: Cytotoxic Profiling of Annotated Libraries Using Quantitative High-Throughput Screening (AID 1296008); note: nearly all actives have a fitted effect of over 60% in size
# Details: Five cell lines viability, CellTiter-Glo ATP luminescence, 48-72 h; max response: stronger effect = lower value
# Outline: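 Cells exposed to compounds for 48 or 72 hr at 37 degrees Celsius. Viability read as ATP-coupled luminescence with CellTiter-Glo after 10 min at room temperature.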
# % is set by controls: 0 for no effect and ±100 for the full control effect; potency is the fitted concentration of half-maximal effect.
SMILES,Potency,max response,outcome
Cc1c(C(=O)c2cccc3ccccc23)c2cccc3c2n1[C@H](CN1CCOCC1)CO3,13200 nM (active),,
CC(=O)Nc1ccc(OC[C@](C)(O)C(=O)Nc2ccc([N+](=O)[O-])c(C(F)(F)F)c2)cc1,,-13.4% (inactive) and 7.92% (inactive),
CCCCCCCCCC(CC)c1ccc(S(=O)(=O)O)cc1 (stereo not given),,-1.21% (inactive) and -21.2% (inactive),
Nc1ccc(Sc2ccc(N)cc2)cc1,,-8.88% (inactive),
CC(O)CN1CCN(CC(=O)[O-])CCN(CC(=O)[O-])CCN(CC(=O)[O-])CC1.[Gd+3] (stereo not given),,-2.15% (inactive) and -0.0896% (inactive),
CN1CCN(c2ccc([N+](=O)[O-])c3no[n+]([O-])c23)CC1,,,inactive
O=C(O)COc1nc(Cl)c(Cl)cc1Cl,,-16.3% (inactive),
CS(=O)(=O)c1ccc(C(=O)C2C(=O)CCCC2=O)c([N+](=O)[O-])c1,,-20.3% (inactive),
CCOP(=O)(NC(C)C)Oc1ccc(SC)c(C)c1 (stereo not given),,-7.33% (inactive),
COC1=C[C@@H]2[C@@H]3Cc4ccc(OC)c(O)c4[C@]2(CCN3C)CC1=O,,1.47% (inactive),inactive
O=C1C=CC[C@@H]2[C@H]3CCCN4CCC[C@@H](CN12)[C@@H]34,,5.89% (inactive),
CC(O)=C(C#N)C(=O)Nc1cc(Br)ccc1Br,,,inactive
O=C(NCC1CCOCC1)c1cnc(Nc2ccc(Cl)cc2Cl)nc1C(F)(F)F,,-20.4% (inactive),inactive
CC(C)(O)C=CC(=O)[C@](C)(O)[C@H]1[C@H](O)C[C@]2(C)[C@@H]3CC=C4[C@@H](C=C(O)C(=O)C4(C)C)[C@]3(C)C(=O)C[C@@]12C,132 nM (active),,
C=C1C[C@H]2[C@H]3CCC(=O)[C@@]3(C)CC[C@@H]2[C@@]2(C)C=CC(=O)C=C12,,8.58% (inactive),
C/C=C(/C)C(=O)O[C@H]1C(C)=C2[C@H]([C@@H]1OC(=O)CCCCCCC)[C@@](C)(OC(C)=O)C[C@H](OC(=O)CCC)[C@@]1(O)[C@H]2OC(=O)[C@@]1(C)O,46.1 nM (active),,
C[C@@H]1[C@H](O)[C@@H](C)C=CC=CCCC=CC=CC=CC=C[C@H](O[C@H]2O[C@@H](C)[C@H](O)[C@@H](N)[C@@H]2O)CC2O[C@](O)(C[C@@H](O)[C@H](O)CC[C@@H](O)C[C@@H](O)C[C@@H](O)CC(=O)O[C@H]1C)C[C@H](O)[C@H]2C(=O)O,,,inactive
COc1ccc(CC2NCCc3cc(OC)c(OC)cc32)cc1OC (stereo not given),,-3.69% (inactive),
C[C@H]1CCCC=CC2C[C@H](O)C[C@@H]2[C@H](O)C=CC(=O)O1 (stereo not given in full),1 nM (active),,

SMILES,Potency,max response,outcome
OCCCBr,,-26.3% (inactive),
CC(=O)[O][Hg][c]1ccccc1,1640 nM (active),,
CCN(CC)C(=O)c1ccc(C2=CC3(CCNCC3)Oc3cccc(O)c32)cc1,,5.76% (inactive) and 9.58% (inactive),
CC[C@H]1C=CC=CC[C@@H](C)[C@H](O)[C@@](C)(O)C(=O)[C@@H](C)[C@H](O)[C@@H](C)C(=O)[C@@H](C)[C@H](O)[C@@H](C)C=CC(=O)O[C@@H]2[C@@H](C)[C@H](CC1)O[C@]1(CC[C@H](C)[C@H](C[C@@H](C)O)O1)[C@H]2C,372 nM (active),,
Cc1ccccc1-n1c(Cn2cnc3c(N)ncnc32)nc2cccc(C)c2c1=O,1320 nM (active),0.515% (inactive),
COc1ccc2c(c1)CN(C)CC2c1ccc(Cl)c(Cl)c1 (stereo not given),,,inactive
c1cc2c(cc1[C@H]1OC[C@H]3[C@H]1CO[C@H]3c1ccc3c(c1)OCO3)OCO2,,6.13% (inactive),
O=[N+]([O-])c1ccc([As](=O)(O)O)cc1,,-9.29% (inactive),
COCCOCCO,,-8.22% (inactive),
CC(N[C@H]1C[C@H]1c1ccccc1)c1ccc2c(c1)OCCO2 (stereo not given in full),,2.53% (inactive) and -2.54% (inactive),
CC(=O)OCC1=C(C(=O)O)N2C(=O)[C@@H](N)[C@@H]2SC1,,0.594% (inactive),
COc1ccc2c(c[n+](C)c3c4cc5c(cc4ccc23)OCO5)c1OC,26400 nM (active),,
Cc1nc(-c2ccc(-c3ccc(C(=O)N4CCc5cc6c(cc54)C4(CCN(C)CC4)CO6)cc3)c(C)c2)no1,,2.18% (inactive),
CC(C)(C)C(O)C(Oc1ccc(Cl)cc1)n1cncn1 (stereo not given),,-16.3% (inactive),
Cc1c(C(=O)Nc2cccc(C(F)(F)F)c2)cc(-c2ccccc2)n1CCCN1CCOCC1,,-13.2% (inactive),
O=C1CCC[C@@H]2[C@H]3CCCN4CCC[C@@H](CN12)[C@@H]34,,2.17% (inactive),
O=C1C(I)=CC(=C(c2cc(I)c(O)c(I)c2)c2ccccc2C(=O)O)C=C1I,,-3.52% (inactive) and 5.85% (inactive),
CC(C)(C)NC[C@H](O)c1ccc(O)cc1Cl,,9.37% (inactive),
